Here are results for 16 compounds from PubChem BioAssay AID1698 (The Scripps Research Institute Molecular Screening Center, 2009).

The other results are listed elsewhere or left out. Activity calls are given as the source filed them.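 How the source made its calls: active means activation above the solvent-only control wells' mean plus 3 SD (cut at about 11% in these data); inactive means the rest.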

Sequence of Neuropeptide Y receptor type 2 (Homo sapiens) (P49146 whole entry, looked up): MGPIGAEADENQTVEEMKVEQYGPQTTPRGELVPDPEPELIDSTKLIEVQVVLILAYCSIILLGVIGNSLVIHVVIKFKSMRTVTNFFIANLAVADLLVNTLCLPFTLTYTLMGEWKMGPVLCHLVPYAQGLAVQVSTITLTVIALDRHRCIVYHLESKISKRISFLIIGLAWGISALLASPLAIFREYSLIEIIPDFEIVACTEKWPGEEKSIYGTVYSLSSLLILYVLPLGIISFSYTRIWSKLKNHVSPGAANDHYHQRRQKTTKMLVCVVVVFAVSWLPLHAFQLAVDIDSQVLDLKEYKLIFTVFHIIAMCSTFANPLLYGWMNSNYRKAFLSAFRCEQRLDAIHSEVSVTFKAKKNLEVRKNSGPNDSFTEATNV

The experiment has as its target Neuropeptide Y receptor type 2 (Homo sapiens) (UniProt P49146). Nature of the experiment: human Y2 receptor agonism – cell-based, fluorescence, counter-screen for NPY-Y1 potentiator project (AID 1698).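 Further: 0% = DMSO with isoproterenol and 100% = 40 nM NPY maximal response; agonism lowers cAMP so well fluorescence drops in active wells.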 The note with it: HEK293 Y2-CNGC, membrane potential fluorescence, agonist mode; at 3.6 µM; hits give high values. In general terms: Counterscreens check selectivity or assay interference.
For `CC(=O)c1ccc(NC(=O)C2CC(=O)Nc3nc4ccccc4n32)cc1` (stereo unspecified), the activation is 34.2% (active).

For the compound `N#Cc1ccc(C(=O)Nc2nc(-c3cccs3)c(C(=O)C(F)(F)F)s2)cc1`, the activation was 0.24% (inactive).

Consider `CCn1c2ccccc2c2cc(NC(=O)Nc3ccc([N+](=O)[O-])cc3C)ccc21`, for which the activation was 23.4% (active).

`CN1C(=O)c2ccccc2C(C(=O)NCCCN2CCCC2)C1c1c[nH]c2ccccc12` (stereo unspecified): the activation was -0.28% (inactive).

As for `O=C(Nc1ccccc1C(F)(F)F)c1cc(-c2ccc(O)cc2)on1`, the activation was -2.58% (inactive).

On to `O=C(Nc1ccc2c(c1)CCC2)c1cccc(S(=O)(=O)Nc2ccccc2Cl)c1`, for which the activation is 10.3% (active).

As for `CC1=C/C(=N\OS(=O)(=O)c2ccccc2)C=CC1=O`, the activation was 26.8% (active).

With `Cc1ccccc1NCC(=O)N/N=C\c1ccc([N+](=O)[O-])s1`, the activation is 39.5% (active).

For the compound `COC(=O)c1sc(-c2ccc(C(C)(C)C)cc2)cc1NC(=O)/C=C/C(=O)O`, the activation is 22.8% (active).

On to `COCCn1nnnc1C(c1ccccc1Cl)N1CCN(c2ccccc2OC)CC1` (stereo unspecified), for which the activation was 6.66% (inactive).

Take `COC(=O)c1ccc(NC(=O)CN(c2ccc(C)cc2)S(=O)(=O)c2c(C)n[nH]c2C)cc1`: the activation was 47% (active).

As to `CSc1nc(-c2ccco2)nn1C(=O)c1ccccc1Cl`, the activation is 26% (active).

`O=C1/C(=C/c2coc3ccc(O)cc3c2=O)SC(=S)N1c1ccccc1`: the activation was 15.2% (active).

As for `O=[N+]([O-])c1cc(Cl)cc(/C=N/NC(=S)Nc2cc(S(=O)(=O)N3CCOCC3)ccc2Cl)c1O`, the activation is 63.2% (active).

Consider `Cc1cccc(OCC(O)CN2CCN(CCN3C(=O)c4cccc5cccc(c45)C3=O)CC2)c1C` (stereo unspecified), for which the activation is 63% (active).

Turning to `O=C(c1cccs1)N1CCN(C(=O)N2CCOCC2)CC1`, the activation was -9.63% (inactive).
